HEK293 tox – cytotoxic compounds in HEK 293 cells; HEK 293 viability, ATP luminescence (CellTiter-Glo), 48-72 h; Potency, µM (series often up to 115 µM), inactives show at the top dose activity change, negative = cytotoxicity, most hits filed as inhibitors; 94,000 compounds, 6.6% hits; also: nearly all actives have a fitted effect of over 60% in size
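Luminescence from cellular ATP, measured with CellTiter-Glo, indicates HEK 293 viability. Cells plated at 250 cells/well are treated with compound for 48 or 72 hr at 37 degree Celsius before reagent addition.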
3T3 cytotox – cytotoxic compounds in NIH 3T3 cells; 94,000 compounds, 4.3% hits; Potency, µM (highest dose often 96.7 µM), without a hit: at the top dose activity change, negative = cytotoxicity, actives largely listed as inhibitors; NIH 3T3 viability, CellTiter-Glo ATP luminescence, 48-72 h; also: nearly all actives have a fitted effect of over 55% in size
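First NIH 3T3 cells are plated at 400 cells/well; next compound is pinned in; then plates incubate 48 or 72 hr at 37 °C; finally CellTiter-Glo is added and luminescence read after 10 min.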
GPT2 inhibitor – GPT2 alanine aminotransferase inhibition; Q8TD30; Recombinant GPT2, coupled pyruvate oxidase/HRP Amplex Red fluorescence; Potency, µM (titrated, usually from 57.7 µM), for the others: at the highest dose activity change, negative = inhibition, usual class: inhibitors; 100,000 compounds, 0.25% hits; also: nearly all actives have a fitted effect of over 60% in size
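Fluorescence of coupled pyruvate oxidase/HRP/Amplex Red system (50uM Amplex, 30 min, dark) reports pyruvate formed by GPT2. Enzyme reaction: 10ng/uL GPT2, 2mM L-alanine, 250uM a-KG, 30 min room temperature, pH 7.5; 50uM AOA control.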
FLuc inh – blocks purified firefly luciferase enzyme activity | 76,000 compounds, 2.5% hits | purified P. pyralis luciferase, luminescence, biochemical | Potency, µM (top dose mostly 115 µM), hits mostly inhibitors; also: nearly all actives have a fitted effect of over 65% in size
Target sequence (P08659 whole entry, looked up): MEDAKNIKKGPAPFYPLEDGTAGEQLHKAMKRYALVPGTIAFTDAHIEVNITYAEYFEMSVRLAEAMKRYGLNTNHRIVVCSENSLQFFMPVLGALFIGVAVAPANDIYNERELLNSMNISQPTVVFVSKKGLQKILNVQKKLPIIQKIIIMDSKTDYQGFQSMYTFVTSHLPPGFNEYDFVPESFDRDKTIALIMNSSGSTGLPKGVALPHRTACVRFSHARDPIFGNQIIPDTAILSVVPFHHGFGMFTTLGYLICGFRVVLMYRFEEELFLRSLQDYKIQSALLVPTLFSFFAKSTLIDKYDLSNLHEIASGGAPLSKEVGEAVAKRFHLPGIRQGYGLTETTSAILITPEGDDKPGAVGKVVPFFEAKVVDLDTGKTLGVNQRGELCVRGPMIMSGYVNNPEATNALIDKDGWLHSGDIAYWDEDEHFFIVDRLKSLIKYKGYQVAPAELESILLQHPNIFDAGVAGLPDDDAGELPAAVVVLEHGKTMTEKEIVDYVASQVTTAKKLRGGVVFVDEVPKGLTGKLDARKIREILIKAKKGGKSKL
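Biochemical qHTS: compound (6-point titration) added to 10uM D-luciferin plus 10uM ATP in Tris acetate pH 7.5 buffer with Mg, Tween-20 and BSA, then purified enzyme at 10nM; light output imaged.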
NPR1 antag – human Npr1 receptor antagonism | P16066 | HEK293 hNpr1 GloSensor cGMP, ANP-stimulated luminescence | Potency, µM (series often up to 46.3 µM), inactives show at the top dose activity change, negative = inhibition, hits mostly inhibitors | 76,000 compounds, 1.6% hits; calls by dose curve; also: nearly all actives have a fitted effect of over 60% in size
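HEK293 cells stably expressing human Npr1 and cGMP GloSensor pGS-40F, loaded 2 h with 2% GloSensor reagent, given compound 30 min at room temperature. Luminescence read before and 20 min after 0.1 nM hNppA.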
Numbers without * were called inactive; i = inactive; ? = inconclusive; nt = no result shown; ! = a repeat was not active; [ ] = another dose, or the depositor's remark. Rows were chosen to be rich in hits. Some 10% of all compounds tested hit in one or more screens of this group. Unless noted, calls follow the shape of the dose curve; as a rule, active = well fitted curve in the direction sought with a large enough effect; inconclusive = small, poorly fitted or top-dose-only effect, or another doubt; inactive = no such curve, though single readings can be large; an effect the other way counts as inactive or inconclusive. % is scaled to controls: 0 for no effect and ±100 for the full control effect; potency is read from the fitted curve at half-maximal effect.

SMILES | HEK293 tox | 3T3 cytotox | GPT2 inhibitor | FLuc inh | NPR1 antag
O=C(c1nc(-c2ccc(Cl)cc2)c2ccccn12)N1CCCC1 | ? | ? | i | 45µM* | 0%[70.6 µM]
CCOc1ccc(NC(=O)Cn2c(N3CCN(c4ccccc4)CC3)nc(C)cc2=O)cc1 | ? | -5% | -13% | i | -3%
COc1ccccc1C(=O)N1CCN(C(=O)c2nnn3c2COC(c2ccc(Cl)cc2)C3)CC1 (configuration not stated) | ? | ? | i | i | -27%
COCCNC(=O)N1CCCC(c2noc(COc3ccccc3)n2)C1 (configuration not stated) | -13% | -17% | i | i | -13%
COc1ccc2ccc(OCc3nc(C(=O)NC(C)c4n[nH]c(C)n4)co3)cc2c1 (configuration not stated) | 45µM* | -28% | ? | ? | 11µM*
CC(C)Cn1c(=O)c(C(=O)NCC(F)(F)F)nc2cccnc21 | 5% | -3% | -8% | nt | nt
COc1ccnc(-c2nnc3ccc(NC4CCOCC4)nn23)c1 | -25%[172 µM] | 79µM* | 0%[88.5 µM] | i | -2%[70.6 µM]
O=C(c1cc(F)ccc1F)N1CCC(Cc2nc(-c3cnccn3)no2)CC1 | 3% | -10% | -7% | i | 7%
C#CCNC(=O)c1ccc2oc(-c3ccccn3)nc2c1 | ? | ? | i | nt | nt
COc1ccc([C@H]2C[C@@H](O)[C@@H](O)[C@@H]2NS(=O)(=O)c2ccc(C(F)(F)F)cc2)cc1 | 100µM* | -28%[174 µM] | 2%[88.5 µM] | i | 2%[70.6 µM]
Cn1cc(CN2C[C@@H](F)[C@@H](OCc3nc4ccccc4[nH]3)C2)c2ccccc21 | 100µM* | ? | -2%[88.5 µM] | i | -4%[70.6 µM]
Cc1noc(C)c1-c1cc2cc(CN(C)C)oc2c(NCC(C)C)n1 | 71µM* | 50µM* | -13%[88.5 µM] | i | -13%[70.6 µM]
COCc1nnc(C2CC3(CCN(C(=O)c4ccc(C)s4)CC3)CN2C)o1 (configuration not stated) | -5% | -9% | 4% | nt | nt
O=C(Nc1ccccc1)N1Cc2[nH]cnc2C[C@H]1c1nc(-c2ccc3ccccc3c2)no1 | -3% | -10% | 0% | i | 0%
O=C(c1ccc(Cl)nc1)N1CCC(C(=O)N2CCC(c3nc4ccncc4[nH]3)C2)CC1 (configuration not stated) | i | -11% | 3% | nt | nt
COc1cccc(NC(=O)c2ccc3c(c2)N(C)C2CCCCN2C3=O)c1 (configuration not stated) | ? | ? | 3% | ? | 0%
O=C(c1cc(-c2cc(Cl)cc(Cl)c2)c2cccn2n1)N1CCOCC1 | ? | 35µM* | i | nt | nt
COc1ccc(-c2noc([C@@H]3C[C@H](NC(=O)COCC(=O)O)CN3C)n2)cc1 | 1%[172 µM] | -2%[138 µM] | -10%[88.5 µM] | 63µM* | -1%[70.6 µM]
Cc1ccc(-c2[nH]ncc2CN2CCN(c3ccc(Cl)cn3)CC2)cc1C | 35µM* | ? | ? | i | 12%
Cc1cnc(C2CC2)n1CCNC(=O)C1CC1 | -3% | -12% | -7% | nt | nt
COc1ncccc1-c1cnc2n[nH]c(-c3ccc(F)cc3C)c2n1 | ? | 32µM* | 2%[88.5 µM] | i | -15%[70.6 µM]
CC1=C[C@@H](CN2CCC(C(N)=O)CC2)[C@H](C(C)C)C[C@H]1Cc1nnc(-c2ccc(N(C)C)cc2)o1 | 40µM* | 35µM* | 4% | i | 5%
Cc1nn(-c2ccc(C(C)C)cc2)c(C)c1[C@@H]1C=C[C@@H](NCc2cccc(C#N)c2)C1 | 25µM* | ? | -23%[88.5 µM] | ? | -19%[70.6 µM]
CNC(=O)CCC1CCCN(S(=O)(=O)c2cccc(F)c2)C1 (configuration not stated) | 6% | 2% | 1% | i | 1%
CN(Cc1ccccc1)C(=O)c1cn2ccnc(-c3ccccc3)c2n1 | ? | -26% | 3% | i | -5%
SMILES | HEK293 tox | 3T3 cytotox | GPT2 inhibitor | FLuc inh | NPR1 antag
COc1cccc(-c2cc3c(=O)n(CCNC(=O)Cc4ccccc4C)ccn3n2)c1 | 4% | -17% | -16% | ? | -26%
COc1ccccc1C(=O)NC[C@@H]1C=C(C)[C@H](Cc2nc3ccccc3[nH]2)C[C@H]1C(C)C | ? | 32µM* | -9%[88.5 µM] | i | ?
COc1ccc(-c2cccc(C(=O)N3CCC(NC(=O)c4cccnc4)CC3)c2)nn1 | 3% | -4% | nt | nt | nt
CNC(=O)c1cccc(-c2cnc(Nc3cccc(C(F)(F)F)c3)c3c2CCO3)c1 | 63µM* | 40µM* | -7%[88.5 µM] | ? | ?
O=C(NC1CCN(c2nccc(Nc3ccccc3Cl)n2)CC1)c1ccccc1Cl | 40µM* | ? | -7% | nt | nt
CCC(C)NC(=O)CNC(=O)c1ccc(-c2cccc(C(F)(F)F)c2)cc1 (configuration not stated) | 35µM* | -24% | -10% | nt | nt
COCC(=O)NC1CCN(c2ccc3nnc(-c4ccccc4)n3n2)C1 (configuration not stated) | -5%[172 µM] | ? | nt | nt | nt
OC1(CN2CCN(c3ccc(F)c(Cl)c3)CC2)CCCNC1 (configuration not stated) | 79µM* | ? | i | i | 3%
COc1ccccc1-c1nc2cnccn2c1NCCC(=O)Nc1ccc2c(c1)OCO2 | -8% | i | ? | i | -2%
CC(c1ccc(F)cc1)N1Cc2cc(NC(=O)Cc3cccs3)ccc2OCC1=O (configuration not stated) | 40µM* | ? | i | i | ?
O=C(c1ccncc1)N1CCN(Cc2ccccc2-c2ccccc2F)CC1 | ? | ? | i | nt | nt
O=C(Cc1ccccc1F)N1CCC2(CC1)CN(C1CCC1)CC2CO (configuration not stated) | ? | ? | -6% | i | -15%
COc1ccccc1CC(=O)N1CCCc2ncc(C(=O)N3CCCC[C@@H]3c3ccccc3)cc21 | ? | -18% | -4% | i | -2%
Cc1nn(-c2ccc(C(F)(F)F)cc2)c(C)c1[C@@H]1C=C[C@@H](NC(=O)CC2(CC(=O)O)CCCC2)C1 | -22% | ? | 0% | i | 5%
CC1(c2ccccc2)N(Cc2ccccc2)C(=O)OC12CCN(C(=O)CN1CCOCC1)CC2 (configuration not stated) | 4% | 14µM* | 0% | i | -5%
O=C(O)Cn1ccc2cc(OCC3CCN(C(=O)C4CCCC4)CC3)cnc21 | 3%[172 µM] | 100µM* | -5%[88.5 µM] | i | 0%[70.6 µM]
O=C(NC1CCN(c2ccc3nnc(C4CC4)n3n2)C1)c1ccc(F)cc1 (configuration not stated) | -1% | -22% | nt | nt | nt
Cc1ccc(C(=O)N2CCC3(CC2)NC(=O)N(c2ccccc2Cl)N3)cc1 | ? | ? | ? | i | -2%
OC[C@@H]1CN(Cc2cccc(F)c2)C[C@H]1c1nc(-c2ccncc2)no1 | 45µM* | -17% | -2% | i | -23%
COc1ccc(CN2C(=O)COC[C@H]2C(=O)Nc2ccc(OC)c(C(F)(F)F)c2)cc1 | 45µM* | ? | i | i | ?
O=C(Cc1ccsc1)Nc1cnc(-c2ccccc2)nc1 | ? | ? | -8% | 5µM* | ?
CC#CCn1cc2c3c(cccc31)[C@H](CC(C)C)N[C@H](C(=O)NC1CC1)C2 | 89µM* | ? | ? | i | -11%[70.6 µM]
CC(C)Cc1cc(CC2(NCc3ccccc3O)COC2)no1 | ? | ? | -7%[88.5 µM] | i | 3%[70.6 µM]
O=C(C1CCCN([S+](=O)([O-])c2cccs2)C1)N1CCC(c2nc3ccncc3[nH]2)C1 (configuration not stated) | i | -8% | -3% | nt | nt

Screening data as filed in PubChem.
